The values that follow come from PubChem BioAssay AID743468 (Broad Institute, 2014).

The nature of this assay: change in PGC-1a target gene PDK4 expression, dose response, C2C12 myotubes, RT-qPCR, cherry-pick (AID 743468).

The list shows a part of the results. Calls of active or inactive are those of the source.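 The calls were made as follows: active = fitted curve reaching a 40% PDK4 expression rise at or below the top valid tested dose; inconclusive = no clear call, values can overlap the other calls; inactive = the rest, including shifts the wrong way.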

`N#Cc1ccc(-c2ccc(C3[C@@H]4CN(S(=O)(=O)c5ccc(F)cc5)C[C@H]3N4)cc2)cc1` (stereo partly specified): the outcome was inactive.
